This note sets out measurements from PubChem BioAssay.

The structures appear in SMILES notation. Inconclusive results are not listed. For part of these data: Measured potencies and affinities stand elsewhere. Active and inactive are the calls of the source. Unless noted, how the calls were made is not given here.

The nature of assay [1]: antimalarial activity against Dd2 strain (AID 2302;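 active means growth inhibition above 50% at the single 2 µM test dose, taken to imply half-maximal potency below 2 µM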;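 further: 0% = DMSO untreated growth and 100% = chloroquine plus artemisinin killed control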). Conditions: P. falciparum Dd2 in RBCs, LDH growth readout, 72 h; at 2 µM; stronger effect = higher value.
Assay [2] is described as follows: human hepatoma cell viability loss – ATP luminescence, cytotoxicity control for P. falciparum antimalarial project, primary screen (AID 2303;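 active means inhibition above 50%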;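 further: 0% = DMSO wells and 100% = digitonin-killed cells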). To be noted: HepG2 viability, 24-48 h, at 10 µM, stronger effect = higher value.
Assay [3] concerns the target L-lactate dehydrogenase (Plasmodium falciparum (isolate CDC / Honduras)) (UniProt Q27743). In words: PfLDH activity inhibition – cell lysate, 3D7 strain, counter-screen for P. falciparum growth inhibition project (AID 2304).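 Further: 0% = vehicle and 100% = reference inhibitor.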 Conditions: P. falciparum 3D7 crude extract, LDH APAD/NBT absorbance; at 2 µM; stronger effect = higher value. A general note: The purpose of a counterscreen is to sort out artefacts and off-target activity.

Assay [4] can be described thus: inhibition of 3D7 malaria parasite growth – strain 3D7 (AID 2306).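 Further: 0% = DMSO wells and 100% = chloroquine plus artemisinin control wells.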 To be noted: P. falciparum 3D7 erythrocytic growth, LDH absorbance, 72 h; at 2 µM; stronger effect = higher value.
The target of assay [5] is Plasmodium falciparum protein kinase 6 (PK6, PF3D7_1337100) (UniProt Q8IDW1). In words: PfPK6 kinase inhibitors, biochemical, TCAMS library (AID 1159586). Conditions: recombinant PfPK6, Kinase-Glo ATP depletion luminescence. On the technique in general: Kinase-Glo reads ATP consumption through a luciferase reaction.
Chain of Plasmodium falciparum protein kinase 6 (PK6, PF3D7_1337100) (Q8IDW1 1-305): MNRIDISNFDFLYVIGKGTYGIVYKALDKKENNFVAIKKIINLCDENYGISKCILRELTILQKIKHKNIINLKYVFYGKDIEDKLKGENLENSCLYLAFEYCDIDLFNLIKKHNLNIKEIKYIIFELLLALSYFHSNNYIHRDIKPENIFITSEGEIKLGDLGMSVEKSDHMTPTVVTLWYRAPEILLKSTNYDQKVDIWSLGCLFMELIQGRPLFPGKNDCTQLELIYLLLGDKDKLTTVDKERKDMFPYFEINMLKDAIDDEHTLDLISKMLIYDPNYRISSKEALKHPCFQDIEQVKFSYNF
The target of assay [6] is Protein kinase 7 (PK7), Plasmodium falciparum 3D7 (PF3D7_0213400) (UniProt Q7YTF7). In words: inhibition of Plasmodium PK7 catalytic activity – biochemical, TCAMS antimalarial set, Kinase-Glo luminescence (AID 1159587). To be noted: recombinant PfPK7, Kinase-Glo ATP depletion luminescence.
Chain of Protein kinase 7 (PK7), Plasmodium falciparum 3D7 (PF3D7_0213400) (Q7YTF7 1-343): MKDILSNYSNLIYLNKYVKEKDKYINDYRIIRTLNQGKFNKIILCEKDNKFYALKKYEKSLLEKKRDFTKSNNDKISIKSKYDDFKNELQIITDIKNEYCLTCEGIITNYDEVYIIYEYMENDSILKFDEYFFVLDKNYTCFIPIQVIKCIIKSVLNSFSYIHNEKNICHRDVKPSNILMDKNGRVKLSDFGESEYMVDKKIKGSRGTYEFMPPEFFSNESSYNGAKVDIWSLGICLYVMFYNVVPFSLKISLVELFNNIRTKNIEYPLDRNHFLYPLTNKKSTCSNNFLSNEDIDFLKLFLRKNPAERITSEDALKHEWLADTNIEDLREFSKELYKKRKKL
In assay [7] the target is Calcium-dependent protein kinase 4 (Plasmodium falciparum (isolate 3D7)) (UniProt Q8IBS5). In words: PfCDPK4 kinase inhibitors, biochemical, TCAMS library (AID 1159588; cut-off not given, nearly all actives have IC50 up to about 0.91 µM). Conditions: recombinant PfCDPK4, Kinase-Glo ATP depletion luminescence.
Chain of Calcium-dependent protein kinase 4 (Plasmodium falciparum (isolate 3D7)) (Q8IBS5 whole entry, looked up): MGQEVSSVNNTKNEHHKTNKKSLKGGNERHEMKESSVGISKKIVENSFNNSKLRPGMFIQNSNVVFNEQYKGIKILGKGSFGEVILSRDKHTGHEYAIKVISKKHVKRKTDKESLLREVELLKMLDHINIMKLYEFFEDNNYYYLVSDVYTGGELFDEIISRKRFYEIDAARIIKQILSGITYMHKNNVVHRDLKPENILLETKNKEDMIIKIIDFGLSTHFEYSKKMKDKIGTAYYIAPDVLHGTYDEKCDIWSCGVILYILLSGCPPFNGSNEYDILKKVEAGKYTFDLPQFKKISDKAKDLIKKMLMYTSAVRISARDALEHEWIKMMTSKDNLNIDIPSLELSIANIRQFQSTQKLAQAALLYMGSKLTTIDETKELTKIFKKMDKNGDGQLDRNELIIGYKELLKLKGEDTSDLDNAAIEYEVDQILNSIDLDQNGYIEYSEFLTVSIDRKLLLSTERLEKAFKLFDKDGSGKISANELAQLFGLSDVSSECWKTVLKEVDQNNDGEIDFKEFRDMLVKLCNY
The subject of assay [8] is Aerobactin synthetase IucA (Klebsiella pneumoniae). In words: inhibition of K. pneumoniae IucA enzyme – biochemical, Tocris library, absorbance (AID 1345561).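 Further: 100% = enzyme without compound and 0% = no enzyme.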 Conditions: purified IucA enzyme assay, absorbance (OD) read-out; stronger effect = lower value;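 tested at 8 µM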.
Assay [9] is described as follows: viability loss in pontine glioma line – cell-based, SU-DIPG-XVII, MIPE5.0, CellTiter-Glo, qHTS, dose response (AID 1347060; cut-off not given, nearly all actives have AC50 up to about 26 µM;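 further: cells exposed to compound for 48 hours before viability readout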). To be noted: CellTiter-Glo ATP luminescence. In general terms: ATP-based viability assays read luminescence as a measure of living cells.
Assay [10] is described as follows: viability loss in pontine glioma line – cell-based, SU-DIPG-XIII, MIPE4.0, CellTiter-Glo, qHTS, dose response (AID 1347061; cut-off not given, nearly all actives have AC50 up to about 37 µM;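 further: cells exposed to compound for 48 hours before readout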). To be noted: CellTiter-Glo ATP luminescence.
Assay [11] is described as follows: viability loss in pontine glioma line – cell-based, JHH-DIPG-1, MIPE4.0, CellTiter-Glo, qHTS, dose response (AID 1347062; cut-off not given, nearly all actives have AC50 up to about 27 µM;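 further: cells exposed to compound for two days before readout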). To be noted: JHH-DIPG-1 viability, CellTiter-Glo ATP luminescence.
Assay [12] can be described thus: viability loss in pontine glioma line – cell-based, SU-DIPG-IV, MIPE4.0, CellTiter-Glo, qHTS, dose response (AID 1347063; cut-off not given, nearly all actives have AC50 up to about 30 µM;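 further: compound exposure lasted 48 hours before the viability readout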). To be noted: CellTiter-Glo ATP luminescence.
Assay [13] in a line: viability loss in pontine glioma line – cell-based, SU-DIPG-XIII, MIPE5.0, CellTiter-Glo, qHTS, dose response (AID 1347064; cut-off not given, nearly all actives have AC50 up to about 23 µM;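 further: cells exposed to compound for 48 hours before the viability read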). Conditions: CellTiter-Glo ATP luminescence.
A short description of assay [14]: viability loss in pontine glioma line – cell-based, SU-DIPG-XXV, MIPE5.0, CellTiter-Glo, qHTS, dose response (AID 1347065; cut-off not given, nearly all actives have AC50 up to about 26 µM;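 further: cells exposed to compound for 48 hours before ATP readout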). To be noted: CellTiter-Glo ATP luminescence.
The nature of assay [15]: growth inhibition of DIPG cells – cell-based, MIPE4.0 library, CellTiter-Glo luminescence, qHTS (AID 1347066; cut-off not given, nearly all actives have AC50 up to about 30 µM;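 further: cells exposed to compound for 48 hours before readout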). To be noted: SU-DIPG-VI viability, CellTiter-Glo ATP luminescence.
Assay [16] is described as follows: JHH-DIPG-1 glioma cell viability, MIPE5.0 library, CellTiter-Glo luminescence, qHTS (AID 1347067; cut-off not given, nearly all actives have AC50 up to about 26 µM;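 further: cells exposed to compound for 48 hours before readout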). To be noted: JHH-DIPG-1 glioma viability, CellTiter-Glo ATP luminescence.
Assay [17] can be described thus: growth inhibition of DIPG cells – cell-based, MIPE5.0 library, qHTS (AID 1347068; cut-off not given, nearly all actives have IC50 up to about 30 µM). To be noted: SU-DIPG-XXV viability.
The nature of assay [18]: viability loss with induced miR-34 in A549 – imaging, A549 dox-inducible miR-34, nuclei and caspase counts, primary screen (AID 1347080;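 active means compounds whose cell count with miR-34 switched on is under 0.7 times the count with it off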). Conditions: A549 miR-34 inducible, Hoechst nuclei count, 48 h.
Assay [19] in a line: compounds altering HSF1 focus formation in cells – imaging, Selleck Cancer Library (AID 1347162; in the data active means plate-normalised HSF1 focus index below about 0.46). Conditions: human cells, HSF1 nuclear foci imaging, at 10 µM; SSMD: measured here: HSF1 foci SSMD mean; cell count: measured here: cell number; plate-normalised HSF1 focus index: stronger effect = lower value.
The nature of assay [20]: galactose survival enhancers in mitochondrial complex I cybrids – cell-based, galactose medium, ATP luminescence, primary screen (AID 1645843;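 active means z-score of at least 1.8 in each of two replicates, scored against plate mean and spread of sample wells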;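 further: positive z means more ATP and so rescue of galactose-driven cybrid death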). To be noted: complex I mutant cybrid cells, 72 h, stronger effect = higher value.

Chain of L-lactate dehydrogenase (Plasmodium falciparum (isolate CDC / Honduras)) (Q27743 whole entry, looked up): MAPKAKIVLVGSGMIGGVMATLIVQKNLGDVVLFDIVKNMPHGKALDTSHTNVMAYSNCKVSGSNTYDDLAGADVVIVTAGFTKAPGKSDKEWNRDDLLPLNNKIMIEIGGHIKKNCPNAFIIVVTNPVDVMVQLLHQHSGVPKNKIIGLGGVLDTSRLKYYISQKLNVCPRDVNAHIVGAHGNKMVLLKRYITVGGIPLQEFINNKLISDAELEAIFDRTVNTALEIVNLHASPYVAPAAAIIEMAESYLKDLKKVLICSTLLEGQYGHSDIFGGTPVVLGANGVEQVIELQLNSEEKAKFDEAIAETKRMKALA

For the compound `NCc1ccc(Nc2nccc(Nc3ccc(-c4ccccc4)cc3)n2)cc1`, the results for the growth inhibition in assay [1] and in [4] were 98% (active) and 101% (active), respectively. In addition, the inhibition in assay [2] was 47% (inactive); in assay [3] it was -1% (inactive). Moreover, the result in assay [5], in [6] and in assay [7] was inactive.

Take `COCCNCc1cccc(-c2ccc3c(Nc4ccc(Oc5ccccc5)cc4)ccnc3c2)c1`: the growth inhibition in [1] was 99% (active); in [4], 101% (active). In addition, the inhibition in assay [2] was 25% (inactive); in assay [3], 2% (inactive). The result in assay [5], in assay [6] and in [7] was inactive.

For the compound `CC(C)(C)CNCC(C)(C)c1nc(-c2ccc(Cl)c(O)c2)c(-c2ccncc2)[nH]1`, the results for the growth inhibition in assay [1] and in assay [4] were 98% (active) and 101% (active), respectively. Besides, the inhibition was 42% (inactive) in assay [2] and 5% (inactive) in assay [3]. Besides, the outcome in assay [5], in assay [6] and in assay [7] was inactive.

Consider `CN1CCN(CCCNCc2cccc(Nc3nccc(Nc4ccc(Oc5ccccc5)cc4)n3)c2)CC1`, for which the growth inhibition in [1] was 80% (active); in assay [4] it was 100% (active). In addition, the inhibition in assay [2] was 97% (active); in [3], -2% (inactive). Also, the outcome in assay [5], in [6] and in [7] was inactive.

Regarding `CC(C)(CNC(=O)[C@H]1CCCCN1)c1nc(-c2ccc(Cl)c(O)c2)c(-c2ccncc2)[nH]1`, the growth inhibition in [1] and in assay [4] was 98% (active) throughout. Besides, the inhibition is 6% (inactive) in assay [2] and -3% (inactive) in assay [3]. Also, the outcome in [5], in [6] and in assay [7] was inactive.

With `CC(C)(CNC(=O)[C@@H]1CCCCN1)c1nc(-c2ccc(Cl)c(O)c2)c(-c2ccncc2)[nH]1`, the growth inhibition is 96% (active) in assay [1] and 97% (active) in [4]. In addition, the inhibition was -8% (inactive) in assay [2] and -10% (inactive) in assay [3]. In addition, the outcome in assay [5], in assay [6] and in assay [7] was inactive.

As for `Cc1nc(-c2cccc(Nc3ccnc4cc(-c5nccs5)ccc34)c2)no1`, the growth inhibition in [1] is 90% (active); in assay [4], 99% (active). For the same compound, the inhibition was 37% (inactive) in assay [2] and -2% (inactive) in assay [3]. Also, the outcome in [5], in [6] and in assay [7] was inactive.

On to `CCn1c(-c2nonc2N)nc2c(-c3cccc(NC(=O)Nc4ccc(Cl)cc4)c3)ncc(OCCCN)c21`, for which the results for the growth inhibition in [1] and in assay [4] were 72% (active) and 96% (active), respectively. Besides, the inhibition in assay [2] is 26% (inactive); in [3], -1% (inactive). The result in assay [5], in assay [6] and in assay [7] was inactive.

Turning to `COc1ccc(-c2cnc3[nH]cc(-c4ccncc4)c3c2)cc1OC`, the growth inhibition in assay [1] was 97% (active); in [4], 98% (active). Also, the results for the inhibition in [2] and in assay [3] were 52% (active) and -2% (inactive), respectively. In addition, the result in assay [5], in assay [6] and in [7] was inactive.

Turning to `CCNC(=O)Nc1ccc(-c2cnc(N)c(-c3nc4ccc(OC)cc4[nH]3)c2)cc1`, the results for the growth inhibition in [1] and in assay [4] were 43% (inactive) and 100% (active), respectively. The inhibition was 51% (active) in [2] and 1% (inactive) in assay [3]. The result in assay [5], in assay [6] and in assay [7] was inactive.

Turning to `CN(C)CCNCc1cccc(-c2ccc3c(Nc4ccc(Oc5ccccn5)cc4)ccnc3c2)c1`, the growth inhibition in assay [1] was 100% (active); in assay [4], 99% (active). In addition, the results for the inhibition in [2] and in [3] were 27% (inactive) and 2% (inactive), respectively. Further, the result in assay [5], in [6] and in assay [7] was inactive.

With `CN(C)CCNCc1ccc(-c2ccc3c(Nc4ccc(Oc5ccccc5)cc4)ccnc3c2)o1`, the growth inhibition is 99% (active) in [1] and 100% (active) in assay [4]. The inhibition in [2] was 19% (inactive); in [3], 2% (inactive). Moreover, the result in assay [5], in assay [6] and in assay [7] was inactive.

Consider `CN(C(=O)c1cc2c(-c3cncnc3)cccc2[nH]1)c1ccccc1`, for which the values for the growth inhibition in assay [1] and in assay [4] were 99% (active) and 92% (active), respectively. The inhibition is 1% (inactive) in assay [2] and 0% (inactive) in [3]. For the same compound, the result in assay [5], in assay [6] and in [7] was inactive.

As for `Cc1[nH]c(/C=C2\C(=O)Nc3ccc(S(=O)(=O)Cc4c(Cl)cccc4Cl)cc32)c(C)c1C(=O)N1CCC[C@@H]1CN1CCCC1`, the growth inhibition in assay [1] is 92% (active); in assay [4], 85% (active). The values for the inhibition in assay [2] and in [3] were 33% (inactive) and -1% (inactive), respectively. Further, the result in assay [5], in assay [6], in [10] and in [17] was inactive. In addition, in assay [8], the remaining activity was 123% (inactive). Moreover, the AC50 in assay [9] is 9.34 µM (active); in assay [11], 26.4 µM (active); in [12], 23.5 µM (active); in assay [13], 9.34 µM (active); in assay [14], 8.33 µM (active); in assay [15], 8.33 µM (active). The AC50 in [16] was 5.9 µM (active). Further, the fold change in assay [18] (stronger effect = lower value, cell number ratio, induced over uninduced) was 1.1 (inactive); in [18] (measured here: relative caspase fold change +Dox/-Dox), 1.29. Further, the cell count was 5950 in assay [18] (measured here: total cells with miR-34 induction, stronger effect = lower value); 5410 in assay [18] (measured here: total cells without miR-34 induction); 7510 in assay [19]. Also, the SSMD in assay [19] is 0.661. The plate-normalised HSF1 focus index in assay [19] was 1.05 (inactive). Moreover, the z-score in [20] is -0.7 (inactive).

Turning to `CCn1c(-c2nonc2N)nc2c(-c3cccc(NC(=O)Nc4cccc(C#N)c4)c3)ncc(OCCCN)c21`, the figures for the growth inhibition in assay [1] and in assay [4] were 80% (active) and 92% (active), respectively. Further, the inhibition in assay [2] was 37% (inactive); in assay [3], 0% (inactive). The result in [5] and in assay [6] was inactive.

Consider `O=C(Nc1cccc(-c2nn3ncccc3c2-c2ccnc(Nc3ccccc3)n2)c1)c1c(F)cccc1F`, for which the growth inhibition is 96% (active) in assay [1] and 98% (active) in [4]. Moreover, the inhibition was 51% (active) in [2] and 0% (inactive) in assay [3]. In addition, the result in assay [5] and in assay [6] was inactive.

For `CC(c1cccc(Nc2nccc(-c3c(-c4cccc(NC(=O)c5c(F)cccc5F)c4)nn4ccccc34)n2)c1)S(C)(=O)=O` (configuration not stated), the growth inhibition in [1] was 99% (active); in assay [4] it was 98% (active). Also, the inhibition in [2] was 76% (active); in assay [3], -6% (inactive). In addition, the result in assay [5] and in assay [6] was inactive.

For `CC(C)(CNCc1ccc(Cl)c(Cl)c1)c1nc(-c2ccc(Cl)c(O)c2)c(-c2ccncc2)[nH]1`, the growth inhibition in [1] is 97% (active); in assay [4], 101% (active). The inhibition is 43% (inactive) in [2] and -3% (inactive) in [3]. Further, the result in assay [5], in assay [6] and in assay [7] was inactive.

Regarding `CNCC(C)(C)c1nc(-c2ccc(Cl)c(O)c2)c(-c2ccncc2)[nH]1`, the growth inhibition was 96% (active) in assay [1] and 98% (active) in assay [4]. In addition, the figures for the inhibition in [2] and in assay [3] were 46% (inactive) and -2% (inactive), respectively. Also, the outcome in [5], in assay [6] and in assay [7] was inactive.

The inhibition is the drop in the measured response relative to a control, in per cent. Broadly, the remaining activity is the signal under treatment as a percentage of the control signal. As a reminder, the AC50 is the concentration at which the activity in the assay is half-maximal.
